This note sets out measurements from PubChem BioAssay (Tox21).

Records with an inconclusive call do not appear. Unmarked numbers belong to inactive results. Active and inactive are the calls of the source. Unless noted, the call rests on the fitted dose curve; in most records, active means well fitted curve in the direction sought with a large enough effect in the repeat runs; inconclusive means weak or mixed curves; inactive means no such curve, though single readings can be large; an effect the other way counts as inactive or inconclusive.

Experiment [1] is described as follows: qHTS assay to identify aromatase inhibitors - cell viability counter screen (AID 743084).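 Further: cells stimulated with testosterone during compound exposure; nearly all actives have a fitted effect of over 55% in size.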 Further: potency means the concentration at half of the fitted maximal effect. For orientation: Quantitative high-throughput screening tests each substance at several concentrations.
Experiment [2] concerns the target Aryl hydrocarbon receptor (Homo sapiens) (UniProt P35869). Kind of experiment: qHTS assay to identify small molecule that activate the aryl hydrocarbon receptor (AhR) signaling pathway (AID 743085).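 Further: HG2L7.5c1 human HepG2 liver cells with stably integrated DRE-driven firefly reporter; series mostly up to about 70 µM; nearly all actives have a fitted effect of over 15% in size.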 An outline of the steps: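 Stably transfected human liver carcinoma cells (HG2L7.5c1; 20 DRE-firefly luciferase) were incubated 5 h, dosed, and kept 24 h at 37C. Agonism was scored from increased luciferase luminescence.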

Experiment [3] in a line: qHTS assay to identify small molecule that activate the aryl hydrocarbon receptor (AhR) signaling pathway - cell viability counter screen (AID 743086). Further: nearly all actives have a fitted effect of over 45% in size. Further: potency means the concentration at half of the fitted maximal effect. An outline of the steps: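 Cytotoxicity counter screen: CellTiter-Fluor signal (30 min, 37 C) in 4000 HepG2 cells/well carrying the DRE-luciferase reporter, following 24 h compound exposure at 37 C.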
Experiment [4] has as its target Peroxisome proliferator-activated receptor gamma (Homo sapiens) (UniProt P37231). Kind of experiment: qHTS assay to identify small molecule agonists of the peroxisome proliferator-activated receptor gamma (PPARg) signaling pathway (AID 743094; active means well fitted activation curve with a large enough effect in the signal ratio in the repeat runs, not every such curve was filed as active; the % refers to the signal ratio). An outline of the steps:
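Following 5 h plating at 37C, PPARg-bla HEK293H cells receive compound or DMSO for 17 h; fluorescence intensity is recorded after LiveBLAzer B/G loading for 1 h at room temperature.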

Experiment [5] has the same target. Kind of experiment: qHTS assay to identify small molecule antagonists of the peroxisome proliferator-activated receptor gamma (PPARg) signaling pathway (AID 743191; calls by dose curve; further: series mostly up to about 63 µM; nearly all actives have a fitted effect of over 30% in size). An outline of the steps: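 Beta-lactamase reporter under UAS control in HEK293H PPARg-bla cells; compound treatment 17 h at 37C. Read-out: fluorescence intensity after 1 h room-temperature incubation with LiveBLAzer B/G FRET substrate.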

A short description of experiment [6]: qHTS assay to identify small molecule antagonists of the peroxisome proliferator-activated receptor gamma (PPARg) signaling pathway - cell viability counter screen (AID 743194). Further: nearly all actives have a fitted effect of over 55% in size. Summed up: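 Viability was measured as CellTiter-Glo luminescence in GeneBLAzer PPARg UAS-bla HEK293H cells. These cells had been exposed 17 h at 37 C to compounds together with rosiglitazone at 50 nM final, with the beta-lactamase readout taken in the same wells.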

The nature of experiment [7]: qHTS assay for small molecule agonists of the antioxidant response element (ARE) signaling pathway (AID 743202; active means well fitted activation curve with a large enough effect in the signal ratio in the repeat runs, not every such curve was filed as active; the % refers to the signal ratio). Summed up: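 Quantitative high-throughput format in HepG2 cells bearing an integrated ARE-beta-lactamase reporter. Compound exposure lasted 16 h at 37 C, and fluorescence was read 2 h after adding LiveBLAzer B/G substrate at room temperature.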
A short description of experiment [8]: qHTS assay for small molecule agonists of the antioxidant response element (ARE) signaling pathway - cell viability counter screen (AID 743203; calls by dose curve; further: nearly all actives have a fitted effect of over 55% in size). An outline of the steps: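 Compounds in DMSO were pinned onto ARE-bla HepG2 cells plated 5 hrs earlier at 2,000 cells/well. Sixteen hours later at 37C/5% CO2, CellTiter-Glo was added and luminescence measured after 30 min at room temperature.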

The nature of experiment [9]: qHTS assay for small molecule activators of the heat shock response signaling pathway - cell viability counter screen (AID 743209). Further: nearly all actives have a fitted effect of over 50% in size. An outline of the steps:
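Counter screen for cytotoxicity in HeLa HSE-bla reporter cells. Treatment was 5 h at 37 C; viability was detected by luminescent ATP assay (CellTiter-Glo) in the same wells as the beta-lactamase read.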

The nature of experiment [10]: qHTS assay for small molecule activators of the heat shock response signaling pathway (AID 743210; active means well fitted activation curve with a large enough effect in the signal ratio in the repeat runs, with a control signal flat, not every such curve was filed as active; the % refers to the signal ratio;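 further: HeLa cells with beta-lactamase reporter driven by heat shock elements; series mostly up to about 63 µM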). Summed up: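 HeLa HSE-bla cells, overnight plating; cpd in DMSO 5 h, 37 C; LiveBLAzer B/G FRET substrate 2.5 h RT; fluorescence intensity read.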

Chain of Peroxisome proliferator-activated receptor gamma (Homo sapiens) (P37231 whole entry, looked up): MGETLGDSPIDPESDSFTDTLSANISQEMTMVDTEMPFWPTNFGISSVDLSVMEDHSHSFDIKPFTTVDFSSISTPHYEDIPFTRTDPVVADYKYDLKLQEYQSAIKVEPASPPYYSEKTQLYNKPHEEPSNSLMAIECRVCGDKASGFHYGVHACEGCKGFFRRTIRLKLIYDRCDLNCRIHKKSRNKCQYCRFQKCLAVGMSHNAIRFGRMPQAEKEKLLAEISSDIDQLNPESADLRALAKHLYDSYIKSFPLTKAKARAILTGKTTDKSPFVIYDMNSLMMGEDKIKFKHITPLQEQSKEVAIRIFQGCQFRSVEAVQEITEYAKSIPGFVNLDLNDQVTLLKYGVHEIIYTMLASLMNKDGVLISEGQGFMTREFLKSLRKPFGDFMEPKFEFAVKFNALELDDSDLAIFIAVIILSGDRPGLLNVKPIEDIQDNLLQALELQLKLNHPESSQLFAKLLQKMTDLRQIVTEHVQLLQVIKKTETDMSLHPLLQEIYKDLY
Chain of Aryl hydrocarbon receptor (Homo sapiens) (P35869 whole entry, looked up): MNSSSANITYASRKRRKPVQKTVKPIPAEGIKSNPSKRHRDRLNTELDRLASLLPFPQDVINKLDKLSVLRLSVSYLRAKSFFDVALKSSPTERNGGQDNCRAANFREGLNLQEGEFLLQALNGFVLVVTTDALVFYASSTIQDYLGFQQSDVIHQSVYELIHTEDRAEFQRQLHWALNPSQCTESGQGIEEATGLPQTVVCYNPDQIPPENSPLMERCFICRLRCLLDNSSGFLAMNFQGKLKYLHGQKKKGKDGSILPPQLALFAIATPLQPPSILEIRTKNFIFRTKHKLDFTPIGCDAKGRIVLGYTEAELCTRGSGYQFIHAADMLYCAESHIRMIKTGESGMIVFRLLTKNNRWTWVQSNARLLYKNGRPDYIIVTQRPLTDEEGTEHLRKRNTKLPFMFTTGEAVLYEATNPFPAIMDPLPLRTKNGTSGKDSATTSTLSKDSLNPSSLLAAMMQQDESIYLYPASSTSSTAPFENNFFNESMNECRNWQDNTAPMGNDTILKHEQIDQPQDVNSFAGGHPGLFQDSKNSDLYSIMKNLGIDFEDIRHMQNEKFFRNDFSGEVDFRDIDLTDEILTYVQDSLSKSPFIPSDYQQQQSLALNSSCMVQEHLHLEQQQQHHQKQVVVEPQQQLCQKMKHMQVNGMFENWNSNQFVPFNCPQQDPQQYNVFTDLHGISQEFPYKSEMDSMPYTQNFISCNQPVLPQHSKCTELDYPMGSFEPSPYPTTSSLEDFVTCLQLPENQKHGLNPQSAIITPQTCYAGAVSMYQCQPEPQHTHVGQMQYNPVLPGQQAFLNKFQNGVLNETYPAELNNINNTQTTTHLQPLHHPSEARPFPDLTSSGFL

As to `COC(=O)C(C)=O`, the Potency result in experiment [1], in experiment [2], in experiment [3], in [4], in experiment [5] and in experiment [6] was “inactive” in each case. The Potency entry in experiment [7], in experiment [8] and in experiment [9] was “inactive” each time. The call in experiment [10] was inactive.
In the case of `CCCC[C@H]1CN(CC2CCOCC2)C(=O)OC12CCN(C1(C)CCN(C(=O)c3c(C)ncnc3C)CC1)CC2`, the Potency entry in experiment [1], in [2], in experiment [3], in experiment [4], in experiment [5] and in experiment [6] was “inactive” each time. Also, the Potency result in [7], in experiment [8] and in [9] was “inactive” each time.
`CC(=O)O[C@H]1C[C@@H]2CC[C@@H]3[C@H](CC[C@@]4(C)[C@H]3C[C@H]([N+]3(C)CCCCC3)[C@@H]4OC(C)=O)[C@@]2(C)C[C@@H]1N1CCCCC1`: the Potency entry in experiment [1], in experiment [2], in experiment [3], in experiment [4], in experiment [5] and in experiment [6] was “inactive” in each case. Besides, the Potency result in experiment [7] and in [8] was “inactive” throughout. In addition, the call in [10] was inactive.
As to `C=C(C)C(=O)OCCOc1ccccc1`, the Potency result in experiment [1], in experiment [2], in experiment [3], in experiment [4], in experiment [5] and in experiment [6] was “inactive” throughout. Also, the Potency entry in [7], in experiment [8] and in experiment [9] was “inactive” in each case.
Regarding `C=CCCCCCC`, the Potency result in [1], in experiment [2], in experiment [3], in [4], in experiment [5] and in experiment [6] was “inactive” in each case. Also, the Potency result in [7], in experiment [8] and in experiment [9] was “inactive” in each case.
As for `O=C(O)C1CCC(C(=O)O)CC1` (configuration not stated), the Potency entry in experiment [1], in experiment [2], in experiment [3], in experiment [4], in experiment [5] and in experiment [6] was “inactive” throughout. For the same compound, the Potency result in experiment [7], in experiment [8] and in experiment [9] was “inactive” each time. Moreover, the compound was called inactive in [10].
In the case of `Cc1occc1S`, the Potency entry in [1], in experiment [2], in [3], in experiment [4], in experiment [5] and in experiment [6] was “inactive” throughout. Besides, the Potency entry in experiment [8] and in [9] was “inactive” each time.
For `CCCCCCCCCCCCCCCCCBr`, the Potency entry in experiment [1], in experiment [2], in experiment [3], in [4], in experiment [5] and in experiment [6] was “inactive” in each case. For the same compound, the Potency entry in [7], in [8] and in experiment [9] was “inactive” in each case.
Consider `CCCCCCCCCCCCCCCC(=O)OC/C=C(C)/C=C/C=C(C)/C=C/C1=C(C)CCCC1(C)C`, for which the Potency result in [1], in experiment [2], in [3], in [4], in [5] and in experiment [6] was “inactive” in each case. Further, the Potency entry in experiment [8] and in experiment [9] was “inactive” throughout.
With `CCN1CCC[C@H]1CNC(=O)c1c(OC)ccc(Br)c1OC`, the Potency entry in experiment [1], in experiment [2], in [3], in experiment [4], in experiment [5] and in experiment [6] was “inactive” each time. Further, the Potency entry in [7], in [8] and in experiment [9] was “inactive” throughout. The call in experiment [10] was inactive.
For the compound `CCCCCCCCC(CO)CCCCCC` (configuration not stated), the Potency entry in [1], in [2], in [3], in experiment [4], in experiment [5] and in [6] was “inactive” throughout. The Potency entry in [7], in experiment [8] and in experiment [9] was “inactive” in each case. Further, the result in experiment [10] was inactive.
In the case of `CCOC(=O)CC(=O)c1cc(F)c(Cl)nc1Cl`, the Potency entry in experiment [1], in [2], in experiment [3], in experiment [4], in experiment [5] and in experiment [6] was “inactive” throughout. The Potency result in experiment [7], in experiment [8] and in experiment [9] was “inactive” each time. Further, the compound was classed as inactive in [10].
As to `CC(=O)OCCc1ccccc1`, the Potency entry in [1], in [2], in experiment [3], in experiment [4], in experiment [5] and in experiment [6] was “inactive” throughout. Further, the Potency entry in experiment [7], in experiment [8] and in experiment [9] was “inactive” each time. For the same compound, the call in [10] was inactive.
For `CC(CN)CCCN` (configuration not stated), the Potency entry in experiment [1], in [2], in [3], in experiment [4], in [5] and in experiment [6] was “inactive” in each case. Further, the Potency entry in [7], in experiment [8] and in experiment [9] was “inactive” in each case. Further, in [10], the result was inactive.
`CCCCC(CC)(CO)CO`: the Potency result in experiment [1], in [2], in experiment [3], in experiment [4], in [5] and in experiment [6] was “inactive” each time. Besides, the Potency result in [7], in [8] and in experiment [9] was “inactive” throughout. In addition, the compound was classed as inactive in experiment [10].
Take `NCCCOCCOCCOCCCN`: the Potency entry in experiment [1], in experiment [2], in [3], in [4], in experiment [5] and in experiment [6] was “inactive” each time. In addition, the Potency entry in experiment [8] and in experiment [9] was “inactive” in each case. For the same compound, the outcome in experiment [10] was inactive.
Take `CCN(CC)C(C)CN1c2ccccc2Sc2ccccc21` (configuration not stated): the Potency result in [1], in [2], in experiment [3], in experiment [4], in experiment [5] and in [6] was “inactive” throughout. For the same compound, the Potency result in [8] and in experiment [9] was “inactive” throughout. For the same compound, in [10], the outcome was inactive.
Regarding `CCCCCCCCCC(=O)OCC`, the Potency result in [1], in experiment [2], in [3], in experiment [4], in [6] and in experiment [7] was “inactive” in each case. The Potency entry in experiment [8] and in experiment [9] was “inactive” in each case. The result in [10] was inactive.
For `CCCCCCCC/C=C\CCCCCCCC(N)=O`, the Potency entry in experiment [1], in [2], in experiment [3], in [4], in [6] and in [7] was “inactive” each time. Moreover, the Potency entry in [8] and in experiment [9] was “inactive” throughout. The compound was classed as inactive in [10].
For the compound `CN(c1nccc(=O)[nH]1)C1CCN(c2nc3ccccc3n2Cc2ccc(F)cc2)CC1`, the Potency result in experiment [1], in experiment [2], in experiment [3], in experiment [4], in [6] and in experiment [8] was “inactive” each time. Further, the Potency entry in [9] is “inactive”. Moreover, in [10], the compound was called inactive.
Consider `Oc1ccc2c(c1)OCO2`, for which the Potency result in experiment [1], in experiment [2], in [3], in experiment [4], in [6] and in [7] was “inactive” throughout. Further, the Potency entry in [8] and in experiment [9] was “inactive” in each case. The result in [10] was inactive.
For `C[C@H](CCC(=O)O)[C@H]1CC[C@H]2[C@@H]3[C@H](O)C[C@@H]4C[C@H](O)CC[C@]4(C)[C@H]3CC[C@]12C`, the Potency entry in [1], in experiment [2], in experiment [3], in experiment [4], in experiment [6] and in experiment [8] was “inactive” in each case. The Potency result in experiment [9] was “inactive”. The call in experiment [10] was inactive.
With `CCN(CC)CCc1nc(-c2ccccc2)no1`, the Potency entry in experiment [1], in experiment [2], in [3], in [4], in [6] and in experiment [8] was “inactive” each time. In experiment [9], the Potency entry is “inactive”. Further, in experiment [10], the call was inactive.
As to `CC(O)C1CCCCC1` (configuration not stated), the Potency entry in [1], in [2], in experiment [3], in experiment [4], in [5] and in experiment [6] was “inactive” throughout. Also, the Potency result in experiment [8] and in experiment [9] was “inactive” each time. In addition, the call in experiment [10] was inactive.
In the case of `Cc1cc(C)c(S(=O)(=O)O)cc1N=Nc1cc(S(=O)(=O)O)c2ccccc2c1O`, the figures for the Potency in experiment [1] and in [3] were 24.3 µM (active) and 27.3 µM (active), respectively. Also, the Potency result in experiment [2], in [4], in [6], in [8] and in experiment [9] was “inactive” throughout. Besides, in experiment [10], the outcome was inactive.
